High-throughput results as filed in PubChem.
This is a sample that favours compounds with a hit; in the whole collection about 21% have one here.
Pf growth 96h = P. falciparum growth inhibition at 96 hour, primary screen for plastid delayed-death inhibitors | P. falciparum luciferase reporter growth, 96 h | Potency, µM (top dose mostly 28.7 µM), without a hit: at the highest dose activity change, negative = inhibition, hits mostly inhibitors | actives 6.9% (n = 320,000) | AID 504834; further: potency means the concentration at half of the fitted maximal effect; on the % scale 0 is the no-effect control and ±100 the full control effect
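Compounds incubated with erythrocytes infected by luciferase-expressing P. falciparum (2% hematocrit, 0.05% parasitemia final) for 96 hours, 37 C in 5% CO2. Growth inhibition scored as decreased luciferase luminescence.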
Pf growth 48h = P. falciparum growth inhibition at 48 hours (one generation) | actives 5.9% (n = 310,000) | P. falciparum luciferase growth in erythrocytes, 48 h | Potency, µM (titrated, usually from 28.7 µM), for the others: at the highest dose activity change, negative = inhibition, hits mostly inhibitors; further: potency means the concentration at half of the fitted maximal effect; on the % scale 0 is the no-effect control and ±100 the full control effect
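Growth was read as firefly luciferase luminescence after a 48 h, 37 C, 5% CO2 exposure of compounds to reporter-bearing P. falciparum cultures (0.1% parasitemia, 2% hematocrit final) in Albumax-supplemented RPMI 1640.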
Shiga inhibitor = Shiga toxin inhibition. Vero cells, Shiga toxin protein synthesis inhibition reporter. inhibition, % at 38.7 µM. actives 9.2% (n = 290,000). AID 2315; in the data active means inhibition mostly above about 28%, no sharp cut-off; inactive means mostly below about 43%; further: 0% is about no effect
CHX counter = affects cycloheximide protein synthesis inhibition readout, counter-screen; AID 2314; cell reporter, cycloheximide protein synthesis inhibition counterscreen; actives 12% (n = 300,000); max response, %; in the data active means max response mostly above about 13%, no sharp cut-off; inactive means mostly below about 14%; further: read at 38.3 µM for the half of the compounds with a filed dose; 0% is about no effect
NS1 inh = blocks influenza NS1 protein function; Potency, µM (top dose mostly 46.1 µM), for the others: top-dose activity, positive = more growth; actives 0.4% (n = 270,000); AID 2326; calls by dose curve; further: potency means the concentration at half of the fitted maximal effect; actives are rising curves; nearly all actives have a fitted effect of over 50% in size
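Compounds were scored for reversing the slow growth caused by influenza A NS1 in S. cerevisiae, measured by optical density at 600 nm. Assay medium contained 2% galactose at pH 6.0; NS1-free yeast of the same strain were the positive control.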
The depositor's hits bear a star; ? = inconclusive; · = no result given; + = active, no number. Unless noted, the call rests on the fitted dose curve; in most records, active means well fitted inhibition curve with a large enough effect; inconclusive means small, poorly fitted or top-dose-only effect, or another doubt; inactive means no such curve, though single readings can be large or run the other way.

SMILES	Pf growth 96h	Pf growth 48h	Shiga inhibitor	CHX counter	NS1 inh
CCN(C(=O)C(C)Sc1ccc(S(=O)(=O)N2CCOCC2)cn1)c1ccccc1 (centres undefined)	?	13µM*	·	·	·
O=C(Nc1ccc(Cl)cc1)OCCN1CCN(Cc2ccccc2)CCC1=O	·	·	+	34*	·
COc1cc(OC)cc(-c2c(-c3ccc(F)cc3)c3cc(-c4ccc5[nH]ccc5c4)ccc3n2C)c1	1.7µM*	5.2µM*	·	·	·
O=C(OCc1nc2ccccc2[nH]1)C12CC3CC(CC(C3)C1)C2	?	?	-7	-3	-83%
O=C(Nc1ccccc1)C1=C[C@H](c2ccc3c(c2)OCO3)C[C@H](OCc2ccc(CO)cc2)O1	38%	?	104*	73*	13%
COc1cccc(C(=O)Nc2nc3ccccc3s2)c1	15µM*	323%	57*	35*	-15%
COc1cc(C(=O)NCCSc2ccc(F)cc2)cc(OC)c1OC	?	-14%	19	9	-3%
Cc1cccc(-n2nnc(C(=O)N3CCc4ccccc4C3)c2N)c1	23%	47%	55*	29*	-54%
Cc1ccc(-c2ccc(SCC(=O)c3ccccc3)nn2)cc1	?	64%	66	30*	8%
Cc1ccccc1C1c2[nH]c3ccccc3c2C[C@H]2C(=O)N(C3CCN(Cc4ccccc4)CC3)CC(=O)N12 (some centres undefined)	0.33µM*	3.3µM*	-5	-3	10%
FC(F)(F)c1cc(Cl)c2nnc(-c3cccnc3)n2c1	53%	50%	-5	-4	11%
N#Cc1nccnc1N1CCN(C(=O)Nc2ccccc2)CC1	-14%	2%	-14	-1	-1%
COc1ccc(OC)c(NC(=O)c2cc3c(=O)n4ccccc4nc3n2C)c1	?	1%	2	15	·
O=C(C1CC1)N1CCc2cc(Br)cc(S(=O)(=O)NC3CCCCC3)c21	?	4.7µM*	-11	-2	-37%
COc1ccc(COC[C@H](C)[C@H](O)[C@@H](C)[C@H]2OC(=O)[C@@H]2C)cc1	·	·	-8	10	·
COc1ccc(C2C(C(=O)c3ccccc3)N3c4ccccc4C=CC3C2[N+](=O)[O-])cc1 (centres undefined)	9.3µM*	?	24	22*	8%
COc1ccc(NC(=S)NCc2cccn2C)cc1	-17%	0%	-1	6	15%
O=C(c1ccc2ccccc2c1)N1CCc2ccccc21	?	-21%	48	37*	10%
COc1ccc(/C=N/NC(=O)CN2CCCc3ccccc32)c(OC)c1	12%	-15%	-6	1	?
Cc1cc(C)n(CC(O)COc2c(C)cccc2C)n1 (centres undefined)	-11%	?	-14	-5	-2%
COc1ccc(C2c3ccc(O)cc3Oc3ncn(Cc4ccco4)c(=N)c32)cc1OC (centres undefined)	-30%	?	-3	-4	8%
CCOC(=O)N1CCN(C(=O)c2cccc(N3C(=O)NC4CC3(C)Oc3ccc(Cl)cc34)c2)CC1 (centres undefined)	?	?	-9	-3	-5%
COc1ccc(CNCC(O)(c2ccc(Cl)cc2)c2ccc(Cl)cc2)cc1	1µM*	1.2µM*	-14	-3	-17%
CC(C)Cn1c(N)c(C(=O)COC(=O)c2ccc([N+](=O)[O-])o2)c(=O)n(C)c1=O	-25%	-23%	-4	10	·
O=C(NCc1nnnn1-c1ccc(F)cc1)C1CC(=O)N(c2ccc(F)cc2)C1 (centres undefined)	-5%	2%	·	·	·
SMILES	Pf growth 96h	Pf growth 48h	Shiga inhibitor	CHX counter	NS1 inh
CCOC(=O)c1cccc(NS(=O)(=O)c2c(C)[nH]c(=O)[nH]c2=O)c1	6%	?	15	-4	-5%
COc1ccc(CNc2nc(NCc3ccc(OC)cc3)c3ncn(C(C)C)c3n2)cc1	·	·	-6	-3	·
CC1Cc2ccccc2N1Cc1nc2cc(Cl)ccc2c(=O)[nH]1 (centres undefined)	?	·	-6	-3	11%
COc1ccc(CCNC(=O)CSc2nc(O)cc(=O)[nH]2)cc1OC	43%	3.3µM*	-10	-3	?
CCOC(=O)C1=C(C)N=c2s/c(=C\c3ccc(OC(C)=O)cc3)c(=O)n2C1/C=C/c1ccccc1 (centres undefined)	?	2%	7	-2	34%
O=C(Nc1ccccc1)C1=C[C@@H](c2ccc(Br)cc2)C[C@@H](OCc2ccc(CO)cc2)O1	?	?	86*	46*	8%
O=C(Cc1ccccc1)N1CCCC(c2nc(-c3ccc(S(=O)(=O)N4CCCC4)cc3)no2)C1 (centres undefined)	8.3µM*	·	-8	-2	3%
Cn1cc(C(=O)c2ccc(Cl)cc2Cl)cc1C(=O)N/N=C(\N)COc1ccc(Cl)cc1	9.3µM*	0%	-8	-2	1%
Cn1c(SCc2nc(-c3ccc(Cl)cc3)no2)nnc1-c1ccccc1	0%	·	-7	-1	-63%
N#CC(C#N)=Cc1ccc(OCC(=O)N2CCOCC2)cc1	?	?	18	16	·
CCOc1ccc(S(=O)(=O)N2CCCCC2)cc1NC(=O)CCc1ccc(OC)cc1	10µM*	13µM*	·	·	·
Cc1ccccc1NC(=O)c1c(F)c(F)c(F)c(F)c1F	·	-17%	-9	-1	3%
CC(C)C[C@H](NC(=O)OC(C)(C)C)C(=O)N1CCC(C(=O)N[C@@H](Cc2ccccc2)C(=O)O)CC1	127%	-19%	-10	-3	3%
Cc1ccc(NC(=O)/C=C/c2ccc([N+](=O)[O-])s2)cc1	?	?	+	26*	-14%
Cc1cc(N(C)C)nc(Nc2ccccc2)n1	12µM*	13µM*	·	·	·
COc1ccc(Cn2c(SCc3ccccc3C)nc3cc(OC)c(OC)cc3c2=N)cc1	1.7µM*	5.9µM*	-12	-6	-76%
COCCSc1ccccc1C(=O)Nc1ccccc1C#N	-11%	10%	-12	-1	1%
CCC(CC)C(=O)Nc1cccc(-c2ccc3nncn3n2)c1	3%	4%	-5	-5	9%
COc1cc(C=O)c(Br)cc1OCc1ccc(C)cc1	129%	58%	87*	47*	0%
Cc1cc2c(s1)c1cnn(Cc3ccc(F)cc3F)c(=O)c1n2C	·	·	-14	-3	·
CCOc1ccc(NC(=O)Cc2ccccc2)cc1	0%	155%	104*	93*	-9%
CC(NC(=O)C(C)N1CCN(Cc2ccccc2)CC1)c1ccc(F)cc1 (centres undefined)	32%	0%	44	-2	-4%
Cc1ccc(C(=O)CCC(=O)N2CCN(c3ccc(F)cc3)CC2)cc1	?	6%	-4	-3	-16%
